# Calls of active or inactive are those of the source.
# Legend:
# [1] = E. coli DRC41 culture turbidity changes, primary screen, E. coli filamentation inducer project, strain DRC41, OD650, 48 h (AID 1152);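 note: E. coli MC1000 strain DRC41 lacking acrAB efflux pump and sulA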; settings: E. coli DRC41 (acrAB sulA), higher = more signal, called active from +8 up or from −8 down
# [2] = small-molecule binders of probe aLefty1, primary screen, biochemical, small-molecule microarray, 635/667 nm fluorescence (AID 1153); settings: higher = more signal;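 note: score merges spot fluorescence with signal-to-noise ratio from the scanned slide images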
# [3] = PSAC antagonists in infected red cells, primary screen, cell-based, P. falciparum Indochina, OD700, 1 h (AID 1154); settings: P. falciparum Indochina infected RBC osmotic lysis, higher = more signal, called active from +8 up or from −8 down
# [4] = PSAC antagonists in infected red cells, primary screen, cell-based, P. falciparum Indochina, OD700, 2 h (AID 1155);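 note: lysis reports solute entry through the parasite surface anion channel PSAC; channel blockers reduce lysis of infected cells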; settings: P. falciparum Indochina infected erythrocytes, osmotic lysis OD700; higher = more signal, called active from +8 up or from −8 down
# [5] = osmotic lysis modulators in infected erythrocytes, primary screen, PSAC antagonist project, cell-based, P. falciparum Indochina, OD700, 3 h (AID 1156); settings: higher = more signal, called active from +8 up or from −8 down
# [6] = PSAC antagonists in infected red cells, primary screen, cell-based, P. falciparum Indochina, OD700, 18 h (AID 1157); settings: P. falciparum Indochina infected erythrocytes, osmotic lysis OD700, 18 h; higher = more signal, called active from +8 up or from −8 down
# [7] = modulators of S6 phosphorylation in cells, primary screen, cell-based, A549, cytoblot, luminescence, serum-stimulated (AID 1158); settings: A549 phospho-S6 cytoblot, 5 h, higher = more signal;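 note: serum-stimulated A549 lung adenocarcinoma cells; signal is phosphorylated S6 detected by cytoblot immunostaining with HRP secondary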
# [8] = biological target: NADPH oxidase 2 (Homo sapiens) (UniProt P04839); test: NOX2-dependent H2O2 signal modulators, primary screen, NOX inhibitor project, cell-based, HEK293-NOX2, PMA-stimulated, Amplex Red fluorescence (AID 1159); settings: 45 min, higher = more signal, called active from +8 up or from −8 down; note: test concentration not given here
# NADPH oxidase 2 (Homo sapiens), sequence (P04839 whole entry, looked up): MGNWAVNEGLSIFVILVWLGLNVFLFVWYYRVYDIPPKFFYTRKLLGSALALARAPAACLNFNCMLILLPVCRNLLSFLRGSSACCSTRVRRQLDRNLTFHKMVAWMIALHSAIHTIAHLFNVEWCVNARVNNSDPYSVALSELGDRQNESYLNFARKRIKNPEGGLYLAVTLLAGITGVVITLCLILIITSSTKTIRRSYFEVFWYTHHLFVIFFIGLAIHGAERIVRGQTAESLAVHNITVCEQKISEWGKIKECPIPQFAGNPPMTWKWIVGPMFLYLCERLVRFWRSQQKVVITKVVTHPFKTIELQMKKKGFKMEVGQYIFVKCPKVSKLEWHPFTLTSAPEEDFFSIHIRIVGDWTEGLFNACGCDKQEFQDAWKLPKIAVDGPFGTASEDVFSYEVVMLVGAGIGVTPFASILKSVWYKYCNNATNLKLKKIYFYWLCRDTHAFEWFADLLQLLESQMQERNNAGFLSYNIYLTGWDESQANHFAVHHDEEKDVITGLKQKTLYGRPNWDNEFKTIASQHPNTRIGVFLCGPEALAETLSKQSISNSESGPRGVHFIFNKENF
# [9] = biological target: NADPH oxidase 4 (Homo sapiens) (UniProt Q9NPH5); test: NOX4-dependent H2O2 signal modulators, primary screen, NOX inhibitor project, cell-based, HEK293-NOX4, tetracycline-induced, Amplex Red fluorescence (AID 1160); settings: 45 min, higher = more signal, called active from +8 up or from −8 down
# NADPH oxidase 4 (Homo sapiens), sequence (Q9NPH5 whole entry, looked up): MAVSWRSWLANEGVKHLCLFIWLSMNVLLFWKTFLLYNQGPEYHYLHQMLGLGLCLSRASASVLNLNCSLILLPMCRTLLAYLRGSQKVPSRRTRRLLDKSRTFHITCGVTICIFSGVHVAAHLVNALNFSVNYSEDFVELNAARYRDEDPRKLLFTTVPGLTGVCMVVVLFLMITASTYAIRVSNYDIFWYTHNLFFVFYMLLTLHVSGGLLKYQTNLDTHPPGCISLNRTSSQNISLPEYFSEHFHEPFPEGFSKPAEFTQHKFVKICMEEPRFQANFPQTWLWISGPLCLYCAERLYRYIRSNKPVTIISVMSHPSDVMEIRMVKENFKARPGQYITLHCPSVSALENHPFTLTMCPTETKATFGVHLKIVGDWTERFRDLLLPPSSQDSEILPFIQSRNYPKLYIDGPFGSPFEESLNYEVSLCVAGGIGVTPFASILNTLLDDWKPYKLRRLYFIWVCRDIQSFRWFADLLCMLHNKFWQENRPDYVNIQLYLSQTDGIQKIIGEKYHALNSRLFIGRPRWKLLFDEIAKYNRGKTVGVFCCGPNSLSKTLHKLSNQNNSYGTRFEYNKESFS
# [10] = biological target: NADPH oxidase 5 (Homo sapiens) (UniProt Q96PH1); test: NOX5-dependent H2O2 signal modulators, primary screen, NOX inhibitor project, cell-based, HEK293-NOX5, Amplex Red fluorescence (AID 1161); settings: HEK293-NOX5, ionomycin, 45 min, higher = more signal
# NADPH oxidase 5 (Homo sapiens), sequence (Q96PH1 whole entry, looked up): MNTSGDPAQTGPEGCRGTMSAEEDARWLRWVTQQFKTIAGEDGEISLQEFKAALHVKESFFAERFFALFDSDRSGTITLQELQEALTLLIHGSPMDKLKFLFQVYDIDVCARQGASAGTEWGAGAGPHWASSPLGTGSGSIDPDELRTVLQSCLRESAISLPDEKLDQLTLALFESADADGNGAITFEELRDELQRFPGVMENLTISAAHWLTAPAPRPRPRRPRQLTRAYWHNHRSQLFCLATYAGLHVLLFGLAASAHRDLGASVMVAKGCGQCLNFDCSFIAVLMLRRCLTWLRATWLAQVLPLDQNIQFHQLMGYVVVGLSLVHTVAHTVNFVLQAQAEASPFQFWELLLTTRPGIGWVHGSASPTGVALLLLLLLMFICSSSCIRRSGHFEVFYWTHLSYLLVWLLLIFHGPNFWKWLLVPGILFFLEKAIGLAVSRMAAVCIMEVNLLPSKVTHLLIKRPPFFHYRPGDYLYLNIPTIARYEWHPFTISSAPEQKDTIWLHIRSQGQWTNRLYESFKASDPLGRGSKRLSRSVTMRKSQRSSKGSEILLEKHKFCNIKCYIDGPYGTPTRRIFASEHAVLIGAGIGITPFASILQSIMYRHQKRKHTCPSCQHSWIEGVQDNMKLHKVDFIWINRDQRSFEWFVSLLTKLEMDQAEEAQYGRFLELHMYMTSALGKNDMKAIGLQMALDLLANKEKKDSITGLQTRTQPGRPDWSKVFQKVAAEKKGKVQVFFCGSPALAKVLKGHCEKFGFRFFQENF
# [11] = A549 cell viability effects, profiling panel, calcein-AM fluorescence, 48 h, basal (AID 1162); settings: higher = more signal; note: test concentration not given here
# [12] = adipocyte viability effects, profiling panel, cell-based, 3T3-L1 adipocytes, calcein-AM fluorescence, 48 h, basal (AID 1163); settings: 3T3-L1 adipocytes viability, higher = more signal; note: test concentration not given here
# [13] = HepG2 cell viability effects, profiling panel, calcein-AM fluorescence, 48 h, basal (AID 1164); settings: higher = more signal; note: test concentration not given here
# [14] = MM1S cell viability effects, profiling panel, calcein-AM fluorescence, 48 h, basal (AID 1165); settings: higher = more signal;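 note: viability of MM1S multiple myeloma cells under basal unstimulated conditions; test concentration not given here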
# [15] = basal RPMI8226 viability, no added stimulus, profiling panel, cell-based, calcein-AM fluorescence, 48 h, PK04 Diversity Set (AID 1166); settings: RPMI8226 myeloma viability, higher = more signal;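 note: cells grown under basal conditions without added stimulus; test concentration not given here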
# [16] = basal HepG2 mitochondrial membrane potential changes, profiling panel, cell-based, JC-1 fluorescence, 24 h, 100 nL compound (AID 1167); settings: higher = more signal; note: test concentration not given here
# [17] = basal 3T3-L1 adipocyte mitochondrial potential changes, profiling panel, cell-based, JC-1 fluorescence, 3T3-L1 adipocytes, 24 h, 100 nL compound (AID 1168); settings: JC-1 mitochondrial fluorescence, higher = more signal, called active from +8 up or from −8 down; note: test concentration not given here
# [18] = basal RPMI8226 mitochondrial membrane potential changes, profiling panel, cell-based, JC-1 fluorescence, 24 h, 100 nL compound (AID 1169); settings: RPMI8226 myeloma, JC-1 mitochondrial potential fluorescence, higher = more signal; note: test concentration not given here
# [19] = basal MM1S mitochondrial membrane potential changes, profiling panel, cell-based, JC-1 fluorescence, 24 h, 100 nL compound (AID 1170); settings: higher = more signal; note: test concentration not given here
# [20] = A549 lung cancer cell viability effects, profiling panel, resazurin fluorescence, 24 h, PK04 Diversity Set (AID 1171); settings: higher = more signal, called active from +8 up or from −8 down; note: test concentration not given here
Compound,z-score [1],composite z-score [2],z-score [3],z-score [4],z-score [5],z-score [6],z-score [7],z-score [8],z-score [9],z-score [10],z-score [11],z-score [12],z-score [13],z-score [14],z-score [15],z-score [16],z-score [17],z-score [18],z-score [19],z-score [20]
COc1ccc(C#Cc2ccc3c(c2)[C@]2(C(=O)N3)[C@H](C(=O)NC[C@H](O)c3ccccc3)[C@H]3C(=O)O[C@H](c4ccccc4)[C@H](c4ccccc4)N3[C@@H]2c2ccccc2OCCO)cc1,-0.13 (inactive),0.29,1.78 (inactive),1.95 (inactive),-0.054 (inactive),1.41 (inactive),-0.0009,1.53 (inactive),0.36 (inactive),0.24,-1.86,0.0393,-3.16,-3.35,-3.4,-2.27,2.97 (inactive),-0.865,-1.7,-1.58 (inactive)
COC(=O)C(CC#Cc1ccc2c(c1)[C@]1(C(=O)N2)[C@H](C(=O)NC[C@H](O)c2ccccc2)[C@H]2C(=O)O[C@H](c3ccccc3)[C@H](c3ccccc3)N2[C@@H]1c1ccc(OCCO)cc1)C(=O)OC,-0.658 (inactive),1.78,5.95 (inactive),2.11 (inactive),0.0313 (inactive),1.1 (inactive),0.161,1.39 (inactive),0.865 (inactive),1.41,1.07,0.55,0.0255,-1.17,0.0736,-1.06,1.04 (inactive),-0.94,-1.15,0.199 (inactive)
C#CCN(C(/C=C/c1ccccc1)CO)C(C(=O)O)c1ccccc1 (stereo not given),1.86 (inactive),-0.319,0.175 (inactive),-1.57 (inactive),-0.168 (inactive),-2.09 (inactive),1.81,-0.269 (inactive),-0.46 (inactive),-0.191,-0.341,1.45,-0.996,-0.659,-1.23,0.277,1.08 (inactive),-0.782,0.0117,-0.668 (inactive)
CN(C)C(=O)[C@]1(CCC(=O)OC(C)(C)C)N=C(c2ccc(OCCCO)cc2)O[C@@H]1c1ccccc1N=[N+]=[N-],0.761 (inactive),1.33,31 (active),29.8 (active),1.37 (inactive),2.34 (inactive),-0.294,-4.53 (inactive),-0.32 (inactive),-1.98,0.0413,0.473,0.333,-0.629,0.0141,2.25,2.52 (inactive),-0.568,-0.325,1.84 (inactive)
COCCOC(=O)N1C(=O)[C@@]2(c3cc(C#CCNC(N)=O)ccc31)[C@H](c1ccc(OCCO)cc1)N1[C@H](c3ccccc3)[C@H](c3ccccc3)OC(=O)[C@H]1[C@@H]2C(=O)N1CCc2cc(OC)c(OC)cc2C1,0.506 (inactive),0.308,3.71 (inactive),1.89 (inactive),0.523 (inactive),1.15 (inactive),0.307,1.89 (inactive),1.09 (inactive),0.284,1.24,0.427,0.34,0.451,-0.172,-1.04,1.65 (inactive),-0.489,-1.32,-0.189 (inactive)
COc1cc2c(cc1OC)CN(C(=O)[C@@H]1[C@H]3C(=O)O[C@H](c4ccccc4)[C@H](c4ccccc4)N3[C@H](c3ccccc3OCCO)[C@@]13C(=O)Nc1ccc(C#CCNC(N)=O)cc13)CC2,0.97 (inactive),0.882,1.14 (inactive),-0.45 (inactive),0.333 (inactive),-2.15 (inactive),3.09,1.24 (inactive),0.964 (inactive),-0.0555,1.12,1.62,0.871,0.52,0.625,-1.74,1.63 (inactive),-0.423,-0.322,-0.532 (inactive)
COC(=O)[C@@]1(Cc2ccc(OC)cc2)[C@H]2c3cc(C(=O)N4CCCC4)n(Cc4cc(F)cc5c4OCOC5)c3C[C@H]2CN1C(=O)c1ccccc1,-2.14 (inactive),-0.12,1.15 (inactive),0.142 (inactive),0.951 (inactive),0.522 (inactive),-0.0863,-0.327 (inactive),-1.94 (inactive),-1.06,-1.67,-0.151,-0.675,-3.31,-3.81,0.912,-0.562 (inactive),-0.753,-2.72,-1.5 (inactive)
CO[C@H]1O[C@H](CO)[C@@H](OC(=O)Nc2ccc(Oc3ccccc3)cc2)[C@H](OC(=O)Nc2ccccc2)[C@H]1OC(=O)Nc1ccccc1,0.415 (inactive),0.407,3.14 (inactive),1.09 (inactive),1.4 (inactive),0.766 (inactive),0.696,-0.909 (inactive),-3.18 (inactive),-0.854,-1.63,0.547,-3.37,-2.24,-3.61,-0.684,1.2 (inactive),-1.31,-0.427,-3.41 (inactive)
O=C(NCc1ccccc1)[C@]1(CCS(=O)(=O)c2ccccc2)N=C(c2ccc(OCCCO)cc2)O[C@@H]1c1ccccc1,0.673 (inactive),-0.345,24 (active),6.86 (inactive),1.85 (inactive),1.45 (inactive),-0.402,0.0459 (inactive),0.902 (inactive),0.242,-0.649,0.0335,-0.708,-0.478,-0.651,1.24,0.499 (inactive),-0.762,-1.75,-0.704 (inactive)
